Values joined by “and” are separate entries in the source; they are usually repeats but may differ in a detail not shown here. Equal entries are not always repeated. Among all 5,500 compounds or so, about 2,000 (36%) were called active. Inconclusive results (about 18%) are left out. Rule as the data show it: active = normalized growth mostly below about 0.91 (no sharp cut-off); inconclusive = no clear call, values can overlap the other calls; inactive = mostly above about 0.92. This is one part of the list.
Assay: chemical genetic growth profiling, strain panel (AID 1159580);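 also: tested at 20 µM; growth read once vehicle control cultures reached saturation at 30 °C; 1 = growth at the plate median or of vehicle wells; lower values mean less growth of the strain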
Settings: growth OD

Measured: normalized growth

Cn1c(=O)c2[nH]cnc2n(C)c1=O
inactive: S. cerevisiae deletion strains, locus YJR066W, strain TOR1, stronger effect = lower value 0.959 | S. cerevisiae deletion strains, locus YKL009W, strain mrt4, stronger effect = lower value 0.98 | S. cerevisiae deletion strains, locus YKL068W, stronger effect = lower value 0.992 | S. cerevisiae deletion strains, locus YKL085W, strain MDH1 (second series), stronger effect = lower value 0.982 | S. cerevisiae deletion strains, locus YKL085W, strain MDH1, stronger effect = lower value 0.982 | S. cerevisiae deletion strains, locus YKL160W, strain elf1, stronger effect = lower value 1.04 | S. cerevisiae deletion strains, locus YKL190W, strain CNB1, stronger effect = lower value 0.996 | S. cerevisiae deletion strains, locus YKR001C, strain vps1, stronger effect = lower value 0.971 | S. cerevisiae deletion strains, locus YKR026C, strain gcn3, stronger effect = lower value 1.01 | S. cerevisiae deletion strains, locus YKR091W, strain srl3, stronger effect = lower value 1.02 | S. cerevisiae deletion strains, locus YLL001W, strain dnm1, stronger effect = lower value 1.01 | S. cerevisiae deletion strains, locus YLL026W, stronger effect = lower value 1.02 | S. cerevisiae deletion strains, locus YLL041C, strain sdh2, stronger effect = lower value 1.01 | S. cerevisiae deletion strains, locus YLR027C, strain aat2, stronger effect = lower value 1.02 | S. cerevisiae deletion strains, locus YLR039C, strain RIC1, stronger effect = lower value 0.982 | S. cerevisiae deletion strains, locus YLR058C, strain SHM2, stronger effect = lower value 0.988 | S. cerevisiae deletion strains, locus YLR102C, strain apc9, stronger effect = lower value 0.977 | S. cerevisiae deletion strains, locus YLR113W, strain HOG1, stronger effect = lower value 0.99 | S. cerevisiae deletion strains, locus YLR221C, strain rsa3, stronger effect = lower value 1.02 | S. cerevisiae deletion strains, locus YLR258W, strain gsy2, stronger effect = lower value 1.02 | S. cerevisiae deletion strains, locus YLR262C, strain YPT6 (second series), stronger effect = lower value 1 | S. cerevisiae deletion strains, locus YLR262C, strain YPT6, stronger effect = lower value 0.993 | S. cerevisiae deletion strains, locus YLR268W, strain sec22, stronger effect = lower value 0.941 | S. cerevisiae deletion strains, locus YLR320W, strain mms22, stronger effect = lower value 1.01 | S. cerevisiae deletion strains, locus YLR330W, strain CHS5, stronger effect = lower value 0.992 | S. cerevisiae deletion strains, locus YLR342W, strain FKS1 (second series), stronger effect = lower value 0.99 | S. cerevisiae deletion strains, locus YLR342W, strain FKS1, stronger effect = lower value 1.02 | S. cerevisiae deletion strains, locus YLR357W, strain rsc2, stronger effect = lower value 1.01 | S. cerevisiae deletion strains, locus YLR370C, strain arc18, stronger effect = lower value 1.03 | S. cerevisiae deletion strains, locus YLR371W, strain rom2, stronger effect = lower value 0.968 | S. cerevisiae deletion strains, locus YLR384C, strain iki3, stronger effect = lower value 1.01 | S. cerevisiae deletion strains, locus YLR418C, strain cdc73, stronger effect = lower value 0.971 | S. cerevisiae deletion strains, locus YML016C, strain PPZ1, stronger effect = lower value 0.989 | S. cerevisiae deletion strains, locus YML032C, strain rad52, stronger effect = lower value 0.971 | S. cerevisiae deletion strains, locus YML120C, strain ndi1, stronger effect = lower value 1.02 | S. cerevisiae deletion strains, locus YML124C, strain tub3, stronger effect = lower value 0.969 | S. cerevisiae deletion strains, locus YMR058W, strain fet3, stronger effect = lower value 1.02 | S. cerevisiae deletion strains, locus YMR078C, strain ctf18, stronger effect = lower value 0.975 | S. cerevisiae deletion strains, locus YMR125W, strain sto1, stronger effect = lower value 1.01 | S. cerevisiae deletion strains, locus YMR129W, stronger effect = lower value 1.01 | S. cerevisiae deletion strains, locus YMR205C, strain PFK2, stronger effect = lower value 1.04 | S. cerevisiae deletion strains, locus YMR223W, strain ubp8, stronger effect = lower value 0.984 | S. cerevisiae deletion strains, locus YMR231W, strain pep5, stronger effect = lower value 1.02 | S. cerevisiae deletion strains, locus YMR263W, strain SAP30, stronger effect = lower value 0.996 | S. cerevisiae deletion strains, locus YMR307W, strain GAS1, stronger effect = lower value 0.992 | S. cerevisiae deletion strains, locus YNL067W, strain RPL9B, stronger effect = lower value 0.993 | S. cerevisiae deletion strains, locus YNL071W, strain lat1, stronger effect = lower value 1.03 | S. cerevisiae deletion strains, locus YNL128W, strain TEP1, stronger effect = lower value 0.985 | S. cerevisiae deletion strains, locus YNL153C, strain GIM3, stronger effect = lower value 0.988 | S. cerevisiae deletion strains, locus YNL175C, strain NOP13, stronger effect = lower value 0.995 | S. cerevisiae deletion strains, locus YNL183C, strain NPR1, stronger effect = lower value 0.955 | S. cerevisiae deletion strains, locus YNL197C, strain WHI3, stronger effect = lower value 1 | S. cerevisiae deletion strains, locus YNL209W, strain ssb2, stronger effect = lower value 1.02 | S. cerevisiae deletion strains, locus YNL224C, strain SQS1, stronger effect = lower value 0.99 | S. cerevisiae deletion strains, locus YNL233W, strain BNI4, stronger effect = lower value 0.993 | S. cerevisiae deletion strains, locus YNL248C, strain rpa49, stronger effect = lower value 1.05 | S. cerevisiae deletion strains, locus YNL250W, strain rad50, stronger effect = lower value 0.979 | S. cerevisiae deletion strains, locus YNL271C, strain bni1, stronger effect = lower value 0.967 | S. cerevisiae deletion strains, locus YNL298W, strain CLA4, stronger effect = lower value 0.965 | S. cerevisiae deletion strains, locus YNL307C, strain MCK1, stronger effect = lower value 0.971 | S. cerevisiae deletion strains, locus YNL322C, strain KRE1 (second series), stronger effect = lower value 1.01 | S. cerevisiae deletion strains, locus YNR049C, strain mso1, stronger effect = lower value 1.02 | S. cerevisiae deletion strains, locus YNR052C, strain pop2, stronger effect = lower value 0.971 | S. cerevisiae deletion strains, locus YOL006C, strain TOP1, stronger effect = lower value 1.01 | S. cerevisiae deletion strains, locus YOL012C, strain htz1 0.812 | S. cerevisiae deletion strains, locus YOL147C, strain pex11, stronger effect = lower value 0.973 | S. cerevisiae deletion strains, locus YOR001W, strain rrp6, stronger effect = lower value 0.994 | S. cerevisiae deletion strains, locus YOR061W, strain CKA2, stronger effect = lower value 0.988 | S. cerevisiae deletion strains, locus YOR069W, strain VPS5, stronger effect = lower value 0.982 | S. cerevisiae deletion strains, locus YOR070C, strain gyp1, stronger effect = lower value 1.04 | S. cerevisiae deletion strains, locus YOR080W, strain dia2, stronger effect = lower value 1 | S. cerevisiae deletion strains, locus YOR083W, strain WHI5 (second series), stronger effect = lower value 1.01 | S. cerevisiae deletion strains, locus YOR083W, strain WHI5, stronger effect = lower value 1.03 | S. cerevisiae deletion strains, locus YOR106W, strain vam3, stronger effect = lower value 1.05 | S. cerevisiae deletion strains, locus YOR136W, strain idh2, stronger effect = lower value 0.986 | S. cerevisiae deletion strains, locus YOR144C, strain elg1, stronger effect = lower value 0.981 | S. cerevisiae deletion strains, locus YOR184W, strain ser1, stronger effect = lower value 0.97 | S. cerevisiae deletion strains, locus YOR231W, strain MKK1, stronger effect = lower value 0.979 | S. cerevisiae deletion strains, locus YOR265W, strain rbl2, stronger effect = lower value 1.01 | S. cerevisiae deletion strains, locus YOR270C, strain vph1, stronger effect = lower value 1.05 | S. cerevisiae deletion strains, locus YOR290C, strain snf2, stronger effect = lower value 1.05 | S. cerevisiae deletion strains, locus YOR316C, strain cot1, stronger effect = lower value 0.969 | S. cerevisiae deletion strains, locus YPL051W, strain arl3, stronger effect = lower value 1.04 | S. cerevisiae deletion strains, locus YPL078C, strain atp4, stronger effect = lower value 1.04 | S. cerevisiae deletion strains, locus YPL106C, strain sse1, stronger effect = lower value 1.05 | S. cerevisiae deletion strains, locus YPL240C, strain hsp82, stronger effect = lower value 1.02 | S. cerevisiae deletion strains, locus YPL241C, strain CIN2, stronger effect = lower value 0.992 and 1 | S. cerevisiae deletion strains, locus YPL256C, strain CLN2, stronger effect = lower value 0.97 | S. cerevisiae deletion strains, locus YPR119W, strain clb2, stronger effect = lower value 0.986 | S. cerevisiae deletion strains, locus YPR141C, strain kar3, stronger effect = lower value 0.961 | S. cerevisiae deletion strains, locus YPR163C, strain tif3, stronger effect = lower value 0.965 | S. cerevisiae deletion strains, locus YPR167C, strain met16, stronger effect = lower value 0.977 | S. cerevisiae deletion strains, strain wtn01, stronger effect = lower value 0.953 | S. cerevisiae strains, strain wild type, stronger effect = lower value 1
